The results in this text go back to PubChem BioAssay (NCI).

Some test systems named below: SR leukemia; RPMI-8226 leukemia; OVCAR-8 ovarian; OVCAR-5 ovarian; OVCAR-4 ovarian; SK-OV-3 ovarian; IGROV1 ovarian; OVCAR-3 ovarian; HS 578T breast; NCI/ADR-RES ovarian; T-47D breast; BT-549 breast; MDA-MB-435 melanoma; SW-620 colon; MCF7 breast; HCT-116 colon; HCC-2998 colon; KM12 colon.
Holding throughout (experiment): NCI-60 one-dose screen, 48 h (100 = growth as untreated, 0 = no growth, -100 = all killed)
What all share (conditions): 10 µM unless noted

Compounds without any hit were thinned out: in the full panel of roughly 83,000, 20% have a hit.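 Treatment: one concentration, 48 hours, 96-well format. Scoring: percent growth, with anything below 10 considered active.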 A number with no mark means an inactive call. Active and inactive are the calls of the source.

With `N/C(=N\OC(=O)CSc1nc2ccccc2s1)c1ccc(Cl)cc1`, the growth with SR leukemia was 84.8%; with RPMI-8226 leukemia, 99.4%; in the assay with OVCAR-8 ovarian it was 98%; in the assay with OVCAR-5 ovarian it was 100%; in the assay on OVCAR-4 ovarian, 107%; with SK-OV-3 ovarian, 101%. In addition, the growth was 89% in the assay with IGROV1 ovarian; 111% with OVCAR-3 ovarian; 97% in the assay on HS 578T breast; 101% in the assay on NCI/ADR-RES ovarian; 96.6% in the assay with T-47D breast; 107% in the assay with BT-549 breast. For the same compound, the growth in the assay on MDA-MB-435 melanoma is 101%; with SW-620 colon it was 98%; with MCF7 breast, 97.4%; in the assay with HCT-116 colon, 105%; with HCC-2998 colon, 105%; with KM12 colon, 101%.

On to `O=C(O)c1ccc(-n2cc(CNc3ccc(F)cc3)c(-c3ccc(C(F)(F)F)cc3)n2)cc1`, for which the growth was 109% in the assay on SR leukemia; 86.5% in the assay with RPMI-8226 leukemia; 71.8% with OVCAR-8 ovarian; 106% in the assay on OVCAR-5 ovarian; 86.8% with OVCAR-4 ovarian; 95.2% with SK-OV-3 ovarian. For the same compound, the growth was 95% with IGROV1 ovarian; 84.1% in the assay on OVCAR-3 ovarian; 88.8% in the assay on HS 578T breast; 87% in the assay on NCI/ADR-RES ovarian; 78.2% with T-47D breast; 103% in the assay on BT-549 breast. For the same compound, the growth is 80.9% with MDA-MB-435 melanoma; 98.6% in the assay on SW-620 colon; 67.8% in the assay with MCF7 breast; 83.3% in the assay on HCT-116 colon; 102% with HCC-2998 colon; 78.7% in the assay on KM12 colon.

`O=C(/C=C/c1cccc(O)c1)c1ccc(O)cc1`: the growth in the assay on SR leukemia was 13%; in the assay with RPMI-8226 leukemia, 18.7%; in the assay with OVCAR-8 ovarian it was 83.7%; with OVCAR-5 ovarian it was 91.4%; in the assay with OVCAR-4 ovarian, 96.2%; in the assay with SK-OV-3 ovarian, 112%. Further, the growth in the assay on IGROV1 ovarian is 80.2%; in the assay on OVCAR-3 ovarian, 14.3%; with HS 578T breast, 101%; with NCI/ADR-RES ovarian it was 71.4%; in the assay on T-47D breast it was 62.6%; in the assay with BT-549 breast, 86.5%. Further, the growth with MDA-MB-435 melanoma is 65.5%; in the assay with SW-620 colon, 49.2%; with MCF7 breast, 37.3%; in the assay with HCT-116 colon, 33.8%; in the assay with HCC-2998 colon it was 110%; in the assay with KM12 colon it was 33.4%.

`NC(=O)c1c(NC(=O)c2cccc(C(F)(F)F)c2F)sc2c1CCC(=O)C2`: the growth with SR leukemia is 18.7%; with RPMI-8226 leukemia, -5.06% (active); with OVCAR-8 ovarian it was 18.3%; in the assay on OVCAR-5 ovarian, 15.6%; in the assay with OVCAR-4 ovarian, 6.91% (active); in the assay on SK-OV-3 ovarian, 77.2%. Moreover, the growth in the assay with IGROV1 ovarian is 23.7%; in the assay on OVCAR-3 ovarian, 11.6%; with HS 578T breast, 33.9%; in the assay with NCI/ADR-RES ovarian it was 11%; in the assay with T-47D breast it was 11.8%; in the assay with BT-549 breast, 11.4%. Also, the growth with MDA-MB-435 melanoma was 12.3%; with SW-620 colon, 2.94% (active); with MCF7 breast, 6.11% (active); in the assay on HCT-116 colon, 7.49% (active); with HCC-2998 colon, 44.1%; with KM12 colon it was 7.39% (active).

In the case of `COc1cc(/C=N/n2cnc3oc(-c4ccccc4)cc3c2=N)cc(CN2CCOCC2)c1O`, the growth is 32% with SR leukemia; 27.5% in the assay with RPMI-8226 leukemia; 60.4% with OVCAR-8 ovarian; 84.2% in the assay with OVCAR-5 ovarian; 72.6% in the assay with OVCAR-4 ovarian; 68.4% in the assay with SK-OV-3 ovarian. Moreover, the growth in the assay with IGROV1 ovarian was 21.7%; in the assay on OVCAR-3 ovarian, 108%; in the assay with HS 578T breast, 14.8%; in the assay on NCI/ADR-RES ovarian, 72.5%; with T-47D breast, 81.6%; in the assay with BT-549 breast, 109%. Also, the growth in the assay on MDA-MB-435 melanoma was 60.8%; with SW-620 colon, 86.1%; in the assay with MCF7 breast it was 73.8%; in the assay on HCT-116 colon, 29.8%; in the assay on HCC-2998 colon it was 101%; in the assay with KM12 colon it was 41.1%.

`CC[C@@](C)(NC(=O)C(C)(C)NC(=O)[C@@H](NC(=O)[C@@H]1CCCN1C(=O)C(C)(C)NC(=O)[C@H](CC(C)C)NC(=O)CNC(=O)C(C)(C)NC(=O)[C@@H](NC(=O)C(C)(C)NC(=O)[C@H](CCC(N)=O)NC(=O)[C@H](C)NC(=O)C(C)(C)NC(=O)[C@H](C)NC(=O)C(C)(C)NC(=O)[C@@H]1CCCN1C(=O)C(C)(C)NC(C)=O)C(C)C)C(C)C)C(=O)N[C@@H](CCC(N)=O)C(=O)N[C@@H](CCC(N)=O)C(=O)N[C@H](CO)Cc1ccccc1`: the growth with SR leukemia is 22.2% [4.25 µM]; with RPMI-8226 leukemia it was -10.5% [4.25 µM] (active); with OVCAR-8 ovarian it was 94.5% [4.25 µM]; in the assay on OVCAR-5 ovarian, 44.9% [4.25 µM]; in the assay on OVCAR-4 ovarian, 59.2% [4.25 µM]; in the assay with SK-OV-3 ovarian, 31.3% [4.25 µM]. For the same compound, the growth with IGROV1 ovarian is 42.6% [4.25 µM]; in the assay on OVCAR-3 ovarian it was 14.6% [4.25 µM]; with HS 578T breast, 52.1% [4.25 µM]; with NCI/ADR-RES ovarian, 100% [4.25 µM]; in the assay with T-47D breast, 0.666% [4.25 µM] (active); in the assay with BT-549 breast it was -50.2% [4.25 µM] (active). Moreover, the growth with MDA-MB-435 melanoma was 4.98% [4.25 µM] (active); in the assay on SW-620 colon, 54.9% [4.25 µM]; in the assay on MCF7 breast it was 9.62% [4.25 µM] (active); with HCT-116 colon, 27.8% [4.25 µM]; in the assay with HCC-2998 colon, 29.3% [4.25 µM]; with KM12 colon, 29.5% [4.25 µM].

Turning to `Oc1ccccc1-c1nnc(SCc2ccc(O)c3ncccc23)n1-c1ccccc1`, the growth in the assay on SR leukemia is 25.2%; in the assay with RPMI-8226 leukemia, 12.2%; with OVCAR-8 ovarian it was 15.5%; with OVCAR-5 ovarian it was 33%; with OVCAR-4 ovarian, 16.3%; with SK-OV-3 ovarian it was 8.88% (active). The growth with IGROV1 ovarian was 6.65% (active); with OVCAR-3 ovarian, 18.7%; in the assay on HS 578T breast, 21.3%; in the assay on NCI/ADR-RES ovarian it was 6.23% (active); with T-47D breast, 6.93% (active); in the assay on BT-549 breast, 25.2%. Moreover, the growth was 14.4% in the assay with MDA-MB-435 melanoma; 14.9% in the assay with SW-620 colon; 3.11% (active) with MCF7 breast; 12.6% with HCT-116 colon; 29% in the assay on HCC-2998 colon; 15.4% in the assay with KM12 colon.
